# In the supplement of paper PMC4022240:
# ± gives the standard deviation.
# T1: HaloTag-ATRX ADD domain (163-292)
# T1 chain: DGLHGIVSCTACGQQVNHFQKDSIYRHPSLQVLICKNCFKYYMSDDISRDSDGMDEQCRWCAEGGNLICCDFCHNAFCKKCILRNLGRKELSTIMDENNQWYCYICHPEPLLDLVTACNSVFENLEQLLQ
# B1: H3 20-32 L A T K A A R Kac Sph A P A T (peptide)
# chain: LATKAARKSAPAT
# B2: H3 20-32 L A T K A A R Kac S A P A T (peptide)
# chain: LATKAARKSAPAT
# B3: H3 20-32 L A T K A A R Kme S A P A T (peptide)
# chain: LATKAARKSAPAT
# B4: H3 20-32 L A T K A A R Kme Sph A P A T (peptide)
# chain: LATKAARKSAPAT
# B5: H3 20-32 L A T K A A R Kme2 S A P A T (peptide)
# chain: LATKAARKSAPAT
# B6: H3 20-32 L A T K A A R Kme2 Sph A P A T (peptide)
# chain: LATKAARKSAPAT
# B7: H3 20-32 L A T K A A R Kme3 S A P A T (peptide)
# chain: LATKAARKSAPAT
# B8: H3 20-32 L A T K A A R Kme3 Sph A P A T (peptide)
# chain: LATKAARKSAPAT
# B9: H3 20-32 L A T K A A Rcit Kac S A P A T (peptide)
# chain: LATKAARKSAPAT
# B10: H3 20-32 L A T K A A Rcit Kme S A P A T (peptide)
# chain: LATKAARKSAPAT
# Legend:
# Assay in all cases: peptide microarray binding signal (635 nm), min-max normalized on array (fraction of array maximum); higher = stronger binding
# Conditions in all cases: peptide region: H3 20-32
# [1] = target: T1, HaloTag-ATRX ADD domain (163-292)
# Method in brief: (§1)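 Within each library, mean intensities of triplicate spots were min-max scaled to give the binding signal. The spots were histone 13-mer peptide–cellulose conjugates on nitrocellulose with a Cy3 tracer, blocked overnight at 4°C. They were then probed for 1 h at 4°C using biotin-labelled HaloTag reader fusions (10 nM to 1 μM) with streptavidin-Alexa Fluor 647 or rabbit histone antibodies (1:10,000 to 1:2,000) with anti-rabbit Alexa 647, and scanned at 635 nm for signal and 532 nm for misprints on an Axon GenePix 4000B.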
# [2] = target: HaloTag-ING2 PHD (mouse Ing2 200-280)
# Method in brief: as §1
# [3] = target: anti-H3K4me3 antibody ab8580
# Method in brief: as §1
# [4] = target: anti-H3K9me3 antibody ab8898
# Method in brief: as §1
# [5] = peptide modifications: H3K27ac H3S28ph, binder concentration: 1:2,000 dilution
# [6] = peptide modifications: H3K27ac H3S28ph, binder concentration: 1:10,000 dilution
# [7] = peptide modifications: H3K27ac, binder concentration: 1:2,000 dilution
# [8] = peptide modifications: H3K27ac, binder concentration: 1:10,000 dilution
# [9] = peptide modifications: H3K27me1, binder concentration: 1:2,000 dilution
# [10] = peptide modifications: H3K27me1, binder concentration: 1:10,000 dilution
# [11] = peptide modifications: H3K27me1 H3S28ph, binder concentration: 1:2,000 dilution
# [12] = peptide modifications: H3K27me1 H3S28ph, binder concentration: 1:10,000 dilution
# [13] = peptide modifications: H3K27me2, binder concentration: 1:2,000 dilution
# [14] = peptide modifications: H3K27me2, binder concentration: 1:10,000 dilution
# [15] = peptide modifications: H3K27me2 H3S28ph, binder concentration: 1:2,000 dilution
# [16] = peptide modifications: H3K27me2 H3S28ph, binder concentration: 1:10,000 dilution
# [17] = peptide modifications: H3K27me3, binder concentration: 1:2,000 dilution
# [18] = peptide modifications: H3K27me3, binder concentration: 1:10,000 dilution
# [19] = peptide modifications: H3K27me3 H3S28ph, binder concentration: 1:2,000 dilution
# [20] = peptide modifications: H3K27me3 H3S28ph, binder concentration: 1:10,000 dilution
# [21] = peptide modifications: H3R26cit H3K27ac, binder concentration: 1:2,000 dilution
# [22] = peptide modifications: H3R26cit H3K27ac, binder concentration: 1:10,000 dilution
# [23] = peptide modifications: H3R26cit H3K27me1, binder concentration: 1:2,000 dilution
# [24] = peptide modifications: H3R26cit H3K27me1, binder concentration: 1:10,000 dilution
binder,measurement,setting,value
B1,peptide microarray binding signal,"[1]; peptide modifications: H3K27ac H3S28ph, binder concentration: 50 nM",0.00903 ± 0.00081
same,peptide microarray binding signal,"[1]; peptide modifications: H3K27ac H3S28ph, binder concentration: 500 nM",0.0153 ± 0.0002
same,peptide microarray binding signal,"[2]; peptide modifications: H3K27ac H3S28ph, binder concentration: 10 nM",0.0221 ± 0.0015
same,peptide microarray binding signal,"[2]; peptide modifications: H3K27ac H3S28ph, binder concentration: 100 nM",0.0405 ± 0.0074
same,peptide microarray binding signal,[3]; [5],0.00951 ± 0.0017
same,peptide microarray binding signal,[3]; [6],0.0101 ± 0.0017
same,peptide microarray binding signal,[4]; [5],0.00536 ± 0.0021
same,peptide microarray binding signal,[4]; [6],0.00277 ± 6.4e-05
B2,peptide microarray binding signal,"[1]; peptide modifications: H3K27ac, binder concentration: 50 nM",0.00542 ± 6.7e-05
same,peptide microarray binding signal,"[1]; peptide modifications: H3K27ac, binder concentration: 500 nM",0.00819 ± 0.00035
same,peptide microarray binding signal,"[2]; peptide modifications: H3K27ac, binder concentration: 10 nM",0.013 ± 0.00049
same,peptide microarray binding signal,"[2]; peptide modifications: H3K27ac, binder concentration: 100 nM",0.0498 ± 0.05
same,peptide microarray binding signal,[3]; [7],0.00461 ± 0.00054
same,peptide microarray binding signal,[3]; [8],0.00508 ± 0.00032
same,peptide microarray binding signal,[4]; [7],0.00281 ± 0.00022
same,peptide microarray binding signal,[4]; [8],0.002652 ± 2.3e-05
B3,peptide microarray binding signal,"[1]; peptide modifications: H3K27me1, binder concentration: 50 nM",0.00455 ± 9.6e-05
same,peptide microarray binding signal,"[1]; peptide modifications: H3K27me1, binder concentration: 500 nM",0.00714 ± 0.00042
same,peptide microarray binding signal,"[2]; peptide modifications: H3K27me1, binder concentration: 10 nM",0.00961 ± 0.00022
same,peptide microarray binding signal,"[2]; peptide modifications: H3K27me1, binder concentration: 100 nM",0.0148 ± 0.00019
same,peptide microarray binding signal,[3]; [9],0.00402 ± 0.00028
same,peptide microarray binding signal,[3]; [10],0.00405 ± 0.00025
same,peptide microarray binding signal,[4]; [9],0.00231 ± 0.00014
same,peptide microarray binding signal,[4]; [10],0.00208 ± 3.9e-05
B4,peptide microarray binding signal,"[1]; peptide modifications: H3K27me1 H3S28ph, binder concentration: 50 nM",0.00502 ± 0.00011
same,peptide microarray binding signal,"[1]; peptide modifications: H3K27me1 H3S28ph, binder concentration: 500 nM",0.00762 ± 0.00035
same,peptide microarray binding signal,"[2]; peptide modifications: H3K27me1 H3S28ph, binder concentration: 10 nM",0.0135 ± 0.00073
same,peptide microarray binding signal,"[2]; peptide modifications: H3K27me1 H3S28ph, binder concentration: 100 nM",0.0189 ± 0.00035
same,peptide microarray binding signal,[3]; [11],0.00485 ± 0.0004
same,peptide microarray binding signal,[3]; [12],0.00519 ± 0.00023
same,peptide microarray binding signal,[4]; [11],0.00263 ± 0.00013
same,peptide microarray binding signal,[4]; [12],0.00277 ± 0.00013
B5,peptide microarray binding signal,"[1]; peptide modifications: H3K27me2, binder concentration: 50 nM",0.00292 ± 6.9e-05
same,peptide microarray binding signal,"[1]; peptide modifications: H3K27me2, binder concentration: 500 nM",0.003238 ± 2.5e-05
same,peptide microarray binding signal,"[2]; peptide modifications: H3K27me2, binder concentration: 10 nM",0.00567 ± 0.00012
same,peptide microarray binding signal,"[2]; peptide modifications: H3K27me2, binder concentration: 100 nM",0.00581 ± 0.00013
same,peptide microarray binding signal,[3]; [13],0.00193 ± 6.9e-05
same,peptide microarray binding signal,[3]; [14],0.00205 ± 3.8e-05
same,peptide microarray binding signal,[4]; [13],0.00153 ± 0.00012
same,peptide microarray binding signal,[4]; [14],0.00144 ± 3.7e-05
B6,peptide microarray binding signal,"[1]; peptide modifications: H3K27me2 H3S28ph, binder concentration: 50 nM",0.00527 ± 0.00024
same,peptide microarray binding signal,"[1]; peptide modifications: H3K27me2 H3S28ph, binder concentration: 500 nM",0.0144 ± 0.00043
same,peptide microarray binding signal,"[2]; peptide modifications: H3K27me2 H3S28ph, binder concentration: 10 nM",0.0156 ± 0.00093
same,peptide microarray binding signal,"[2]; peptide modifications: H3K27me2 H3S28ph, binder concentration: 100 nM",0.0272 ± 0.0025
same,peptide microarray binding signal,[3]; [15],0.00985 ± 0.00073
same,peptide microarray binding signal,[3]; [16],0.00508 ± 0.00053
same,peptide microarray binding signal,[4]; [15],0.00619 ± 0.0012
same,peptide microarray binding signal,[4]; [16],0.0129 ± 0.0067
B7,peptide microarray binding signal,"[1]; peptide modifications: H3K27me3, binder concentration: 50 nM",0.00602 ± 0.00022
same,peptide microarray binding signal,"[1]; peptide modifications: H3K27me3, binder concentration: 500 nM",0.008 ± 0.00041
same,peptide microarray binding signal,"[2]; peptide modifications: H3K27me3, binder concentration: 10 nM",0.0119 ± 0.00027
same,peptide microarray binding signal,"[2]; peptide modifications: H3K27me3, binder concentration: 100 nM",0.0118 ± 0.00043
same,peptide microarray binding signal,[3]; [17],0.0112 ± 0.0008
same,peptide microarray binding signal,[3]; [18],0.00907 ± 0.0011
same,peptide microarray binding signal,[4]; [17],0.0533 ± 0.0049
same,peptide microarray binding signal,[4]; [18],0.0225 ± 0.0027
B8,peptide microarray binding signal,"[1]; peptide modifications: H3K27me3 H3S28ph, binder concentration: 50 nM",0.00618 ± 0.00025
same,peptide microarray binding signal,"[1]; peptide modifications: H3K27me3 H3S28ph, binder concentration: 500 nM",0.0125 ± 0.00027
same,peptide microarray binding signal,"[2]; peptide modifications: H3K27me3 H3S28ph, binder concentration: 10 nM",0.0171 ± 0.0012
same,peptide microarray binding signal,"[2]; peptide modifications: H3K27me3 H3S28ph, binder concentration: 100 nM",0.037 ± 0.0095
same,peptide microarray binding signal,[3]; [19],0.0312 ± 0.0057
same,peptide microarray binding signal,[3]; [20],0.0191 ± 0.0066
same,peptide microarray binding signal,[4]; [19],0.104 ± 0.021
same,peptide microarray binding signal,[4]; [20],0.0474 ± 0.0052
B9,peptide microarray binding signal,"[1]; peptide modifications: H3R26cit H3K27ac, binder concentration: 50 nM",0.00486 ± 0.00011
same,peptide microarray binding signal,"[1]; peptide modifications: H3R26cit H3K27ac, binder concentration: 500 nM",0.0109 ± 0.00038
same,peptide microarray binding signal,"[2]; peptide modifications: H3R26cit H3K27ac, binder concentration: 10 nM",0.0232 ± 0.0013
same,peptide microarray binding signal,"[2]; peptide modifications: H3R26cit H3K27ac, binder concentration: 100 nM",0.0235 ± 0.0022
same,peptide microarray binding signal,[3]; [21],0.0101 ± 0.00075
same,peptide microarray binding signal,[3]; [22],0.00553 ± 0.0019
same,peptide microarray binding signal,[4]; [21],0.00415 ± 0.0003
same,peptide microarray binding signal,[4]; [22],0.00288 ± 4.3e-05
B10,peptide microarray binding signal,"[1]; peptide modifications: H3R26cit H3K27me1, binder concentration: 50 nM",0.0118 ± 0.0037
same,peptide microarray binding signal,"[1]; peptide modifications: H3R26cit H3K27me1, binder concentration: 500 nM",0.011 ± 0.002
same,peptide microarray binding signal,"[2]; peptide modifications: H3R26cit H3K27me1, binder concentration: 10 nM",0.0174 ± 0.00085
same,peptide microarray binding signal,"[2]; peptide modifications: H3R26cit H3K27me1, binder concentration: 100 nM",0.0171 ± 0.0017
same,peptide microarray binding signal,[3]; [23],0.00427 ± 0.00087
same,peptide microarray binding signal,[3]; [24],0.00576 ± 0.00078
same,peptide microarray binding signal,[4]; [23],0.00346 ± 0.0001
same,peptide microarray binding signal,[4]; [24],0.002249 ± 2.1e-05
